Laboratory results taken from PubChem BioAssay (NCATS).
Results filed as inconclusive are left out. Active and inactive are the calls of the source. Unless noted, calls come from the whole dose curve; as a rule, active = well fitted curve in the direction sought with a large enough effect; inconclusive = small, poorly fitted or top-dose-only effect, or another doubt; inactive = no such curve, though single readings can be large; an effect the other way counts as inactive or inconclusive.

Key:
[1] = MultiTox-Fluor Cytotoxicity Assay - LYMP1-002 - Live Cells (AID 955); note: % is set by controls: 0 for no effect and ±100 for the full control effect
Outline: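 After 16 h compound exposure at 37 C, live LYMP1-002 lymphoblastoid cells (2500/well) were quantified by cleavage of cell-permeant GF-AFC substrate, read at 405/510 nm after 60 min. Concentration-response fitted with Hill equation for AC50.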

[2] = MultiTox-Fluor Cytotoxicity Assay - LYMP1-003 - Dead Cells (AID 961);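 note: 0% = DMSO and 100% = tetraoctylammonium bromide; nearly all actives have a fitted effect of over 70% in size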
Outline: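 LYMP1-003 human lymphoblastoid cells (2500/well) exposed to compound 16 h at 37 C in complete medium; dead-cell protease read with bis-AAF-R110 fluorescence (Ex/Em 485/520) after 60 min at room temperature. Normalized to DMSO and 15 uM tetraoctylammonium bromide; AC50 from Hill fit.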

[3] = MultiTox-Fluor Cytotoxicity Assay - LYMP1-003 - Live Cells (AID 962);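 note: 0% = DMSO only and full loss = 92 µM tetraoctylammonium bromide; cytotoxic hits lower the live-cell protease signal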
Outline: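 Live-cell protease activity (GF-AFC substrate, 405/510 nm, 60 min at room temperature) after 16 h, 37 C compound exposure of human lymphoblastoid LYMP1-003 cells; concentration-response fitted to the Hill equation for AC50.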

[4] = Cell Viability - LYMP1-003 - Assay at 24 hr (AID 963);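 note: plate controls were DMSO only for no effect and tetraoctylammonium bromide positive control for full effect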
Outline: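 Concentration-response qHTS: ATP loss measured by CellTiter-Glo luminescence after 24 h compound exposure at 37 C. Cells were LYMP1-003 human lymphoblastoid, 2500 per well. AC50 derived via standard Hill equation modeling.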

[5] = Cell Viability - LYMP1-003 - Assay at 40 hr (AID 964); note: series mostly up to about 92 µM; % is set by controls: 0 for no effect and ±100 for the full control effect; nearly all actives have a fitted effect of over 60% in size
Outline: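 Viability is taken as cellular ATP, read by CellTiter-Glo luminescence after 40 h of compound exposure at 37 C. Cells: human lymphoblastoid line LYMP1-003 at 2500/well; AC50 values derived by Hill-equation fitting of concentration-response data.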

[6] = Cell Viability - LYMP2-003 (AID 965);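 note: cells exposed to compounds for 24 h before reading; 0% = DMSO only and full effect = 92 µM tetraoctylammonium bromide; nearly all actives have a fitted effect of over 50% in size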
Outline: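 Acute cytotoxicity is scored as a concentration-dependent drop in intracellular ATP, measured by luciferase luminescence in human lymphoblastoid cells treated for 24 hours at 37 C. AC50 values derive from Hill-equation modelling.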

[7] = Cell Viability - LYMP2-004 (AID 966);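 note: plate controls were DMSO only for no effect and tetraoctylammonium bromide control for full effect; nearly all actives have a fitted effect of over 65% in size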
Outline: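 AC50 values come from Hill modelling of concentration-dependent loss of intracellular ATP, measured by CellTiter-Glo luminescence. Human LYMP2-004 lymphoblastoid cells (2500/well) were exposed to compound for 24 h at 37 C.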

[8] = Cell Viability - LYMP2-005 (AID 967);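 note: series mostly up to about 92 µM; plate controls were DMSO only for no effect and 92 µM tetraoctylammonium bromide control for full effect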
Outline: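 qHTS viability screen in LYMP2-005 cells: 24 h at 37 C with compound, ATP luminescence via CellTiter-Glo, AC50 from Hill curves.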

[9] = Cell Viability - LYMP2-009 (AID 968);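 note: series mostly up to about 92 µM; 0% = DMSO alone and the full-kill end = tetraoctylammonium bromide at 92 µM; nearly all actives have a fitted effect of over 55% in size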
[10] = Cell Viability - LYMP2-011 (AID 969);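 note: 0% = DMSO only and full inhibition = 92 µM tetraoctylammonium bromide; nearly all actives have a fitted effect of over 60% in size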
Outline: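 Cytotoxicity qHTS with ATP content as read-out: lymphoblastoid cells (2500/well) exposed to compound for 24 h at 37 C, then luciferase luminescence measured. Concentration-response data fitted with the standard Hill equation to give AC50.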

[11] = Cell Viability - LYMP2-013 (AID 970);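 note: series mostly up to about 92 µM; 0% = DMSO only and full inhibition = tetraoctylammonium bromide control; nearly all actives have a fitted effect of over 55% in size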
Outline: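 qHTS cytotoxicity: ATP-dependent luminescence (CellTiter-Glo, 30 min room temperature) read after 24 h compound exposure at 37 C of 2500 LYMP2-013 lymphoblastoid cells per well. Concentration-response fitted with Hill equation to give AC50.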

[12] = Cell Viability - LYMP2-015 (AID 971);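 note: 0% = DMSO only and full effect = 92 µM tetraoctylammonium bromide; nearly all actives have a fitted effect of over 55% in size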
Outline: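 Cytotoxicity readout: decrease in intracellular ATP (CellTiter-Glo luminescence) in 2500 LYMP2-015 lymphoblastoid cells/well after 24 h compound exposure at 37 C. Concentration-response data fitted with the standard Hill equation to give AC50.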

[13] = Cell Viability - LYMP2-017 (AID 972); note: series mostly up to about 92 µM; % is set by controls: 0 for no effect and ±100 for the full control effect; nearly all actives have a fitted effect of over 55% in size
Outline: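 CellTiter-Glo luminescence (cellular ATP, 30 min RT) measured cytotoxicity after 24 hr compound treatment at 37 C. Cells were a human lymphoblastoid line, LYMP2-017, plated at 2500/well and incubated 5 hr first; concentration-response fitted with Hill equation for AC50.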

[14] = Cell Viability - LYMP2-023 (AID 975)
Outline: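 Intracellular ATP, read by CellTiter-Glo luminescence, reports viability after 24 hr compound exposure at 37 C. 2500 lymphoblastoid cells/well (LYMP2-023) seeded 5 hr beforehand; Hill fits give AC50; positive control tetraoctylammonium bromide.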

[15] = Cell Viability - LYMP2-025 (AID 976);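 note: series mostly up to about 92 µM; plate controls were DMSO only for no effect and tetraoctylammonium bromide control for full effect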
Outline: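 Cytotoxicity read as loss of intracellular ATP (luciferase luminescence) after 24 h compound treatment at 37 C. Uses LYMP2-025 lymphoblastoid cells in 1536-well format; Hill-equation modelling gives AC50; tetraoctylammonium bromide as positive control.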

[16] = Cell Viability - LYMP2-002 (AID 977);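 note: series mostly up to about 92 µM; plate controls were DMSO only for no effect and 92 µM tetraoctylammonium bromide for full effect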
Outline: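 Human lymphoblastoid cells, 2500/well, complete medium; 5 h 37 C settle; compound 24 h 37 C; CellTiter-Glo, 30 min RT; luminescence. Decrease in ATP = cytotoxicity; AC50 via Hill equation.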

[17] = Cell Viability - LYMP2-006 (AID 978); note: series mostly up to about 92 µM; % is set by controls: 0 for no effect and ±100 for the full control effect; nearly all actives have a fitted effect of over 60% in size
Outline: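 Concentration-dependent loss of intracellular ATP in a human lymphoblastoid line after 24 hr treatment at 37 C was measured by CellTiter-Glo luminescence, with AC50 values obtained from standard Hill-equation modelling.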

[18] = Cell Viability - LYMP2-010 (AID 981)
Outline: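 CellTiter-Glo ATP luminescence measured cytotoxicity after 24 h compound exposure at 37 C. LYMP2-010 cells were seeded at 2500/well, with tetraoctylammonium bromide as control; concentration-response curves gave AC50 values by the Hill equation.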

[19] = Cell Viability - LYMP2-016 (AID 984)
Outline: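 Acute toxicity in a Coriell human lymphoblastoid line is scored as loss of intracellular ATP over 24 h of treatment in complete medium. CellTiter-Glo signal is fitted across concentrations with the Hill equation to give AC50.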

[20] = Cell Viability - LYMP2-018 (AID 985);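 note: plate controls were DMSO only for no effect and tetraoctylammonium bromide at 92 µM for full effect; nearly all actives have a fitted effect of over 50% in size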
Outline: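 Viability read as CellTiter-Glo luminescence (cellular ATP) after 24 hr compound exposure at 37 C of 2500 LYMP2-018 lymphoblastoid cells/well, pre-plated 5 hr. Hill-equation modelling gave AC50.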

[21] = Cell Viability - LYMP1-002 - Assay at 24 hr (AID 993); note: % is set by controls: 0 for no effect and ±100 for the full control effect
Outline: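 qHTS cytotoxicity at 24 h: CellTiter-Glo ATP luminescence in lymphoblastoid line LYMP1-002 incubated with compound at 37 °C. Concentration-response modeled with the Hill equation for AC50; tetraoctylammonium bromide served as positive control.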

[22] = Cell Viability - LYMP1-002 - Assay at 40 hr (AID 994);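 note: 0% = DMSO only and full inhibition = 92 µM tetraoctylammonium bromide; nearly all actives have a fitted effect of over 60% in size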
Outline: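 Cytotoxicity was read as loss of cellular ATP (CellTiter-Glo luminescence) after 40 hr compound exposure at 37 C of 2500 LYMP1-002 lymphoblastoid cells per well. Concentration-response data were fitted with the standard Hill equation to give AC50.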

[23] = biological target: Estrogen receptor (Homo sapiens) (UniProt P03372); assay: qHTS assay for small molecule antagonists of estrogen receptor alpha signaling (AID 588513; active = well fitted curve in the direction sought with a large enough effect in the signal ratio, with a control signal flat, not every such curve was filed as active; the % refers to the signal ratio; note: % is set by controls: 0 for no effect and ±100 for the full control effect)
Estrogen receptor (Homo sapiens), sequence (P03372 whole entry, looked up): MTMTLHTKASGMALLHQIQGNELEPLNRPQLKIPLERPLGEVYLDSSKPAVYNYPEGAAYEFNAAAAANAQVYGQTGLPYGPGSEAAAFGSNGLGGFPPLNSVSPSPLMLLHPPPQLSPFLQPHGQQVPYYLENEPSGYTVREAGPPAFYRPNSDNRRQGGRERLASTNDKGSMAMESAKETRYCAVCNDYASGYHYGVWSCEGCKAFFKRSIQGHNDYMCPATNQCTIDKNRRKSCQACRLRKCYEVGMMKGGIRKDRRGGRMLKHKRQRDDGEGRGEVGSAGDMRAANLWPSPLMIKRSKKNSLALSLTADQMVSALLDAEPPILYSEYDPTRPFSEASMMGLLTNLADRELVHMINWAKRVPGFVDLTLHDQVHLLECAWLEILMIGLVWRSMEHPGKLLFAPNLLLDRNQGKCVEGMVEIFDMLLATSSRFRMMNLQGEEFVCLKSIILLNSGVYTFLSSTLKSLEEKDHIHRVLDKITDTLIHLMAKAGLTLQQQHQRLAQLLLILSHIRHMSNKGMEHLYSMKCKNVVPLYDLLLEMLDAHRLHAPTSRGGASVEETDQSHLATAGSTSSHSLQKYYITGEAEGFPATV
Outline: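 Cells were plated at 5000/well and incubated 4 h at 37 C. Compounds were added as 1:2 dilution series, duplicates. 17-beta-estradiol (0.5nM final) was added for 18 h before CCF4 detection.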

[24] = biological target: Glucocorticoid receptor (Homo sapiens) (UniProt P04150); assay: qHTS assay for small molecule agonists of glucocorticoid receptor signaling (AID 588532; active = well fitted curve in the direction sought with a large enough effect in the signal ratio, with a control signal flat; the % refers to the signal ratio;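 note: 100% = dexamethasone at 0.1 µM and 0% = DMSO only wells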); settings: HeLa MMTV-bla, beta-lactamase ratio, agonist, 18 h; stronger effect = higher value; percent of dexamethasone control, DMSO zero
Glucocorticoid receptor (Homo sapiens), sequence (P04150 whole entry, looked up): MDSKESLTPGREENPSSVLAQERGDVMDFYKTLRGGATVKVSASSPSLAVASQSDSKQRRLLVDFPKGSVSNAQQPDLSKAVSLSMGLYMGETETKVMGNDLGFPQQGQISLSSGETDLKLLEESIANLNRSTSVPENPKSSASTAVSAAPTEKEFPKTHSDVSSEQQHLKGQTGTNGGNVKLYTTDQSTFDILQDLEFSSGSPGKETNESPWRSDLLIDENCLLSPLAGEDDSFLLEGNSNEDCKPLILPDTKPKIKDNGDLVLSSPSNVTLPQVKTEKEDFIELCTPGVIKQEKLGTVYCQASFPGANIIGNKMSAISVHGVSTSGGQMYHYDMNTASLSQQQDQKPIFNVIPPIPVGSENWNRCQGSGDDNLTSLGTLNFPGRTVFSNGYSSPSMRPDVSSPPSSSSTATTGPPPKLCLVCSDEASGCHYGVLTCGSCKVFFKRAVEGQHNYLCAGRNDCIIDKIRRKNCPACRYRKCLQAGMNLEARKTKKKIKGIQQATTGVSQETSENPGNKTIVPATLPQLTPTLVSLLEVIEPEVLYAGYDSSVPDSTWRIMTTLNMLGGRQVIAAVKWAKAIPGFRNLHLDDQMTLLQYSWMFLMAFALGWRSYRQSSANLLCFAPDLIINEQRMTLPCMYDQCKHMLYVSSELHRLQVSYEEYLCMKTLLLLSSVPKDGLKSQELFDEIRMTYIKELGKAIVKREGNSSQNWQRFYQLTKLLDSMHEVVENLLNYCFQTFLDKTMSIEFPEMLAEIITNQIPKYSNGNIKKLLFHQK
Outline: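 Cells were plated and rested 3-5 h at 37 C, compounds were added in titration and incubated 18 h, then CCF4 substrate was loaded for 2 h at RT before reading blue/green fluorescence. EC50 came from Hill-equation fitting.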

[25] = biological target: Glucocorticoid receptor (Homo sapiens) (UniProt P04150); assay: qHTS assay for small molecule antagonists of glucocorticoid receptor signaling (AID 588533; active = well fitted inhibition curve with a large enough effect in the signal ratio, with a control signal flat, not every such curve was filed as active; the % refers to the signal ratio;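 note: cells stimulated with 2 nM dexamethasone as agonist; potency is the fitted concentration of half-maximal effect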)
Outline: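 Antagonist-mode qHTS: compound titrations added to GRE-bla HeLa cells, then dexamethasone 2 nM final; 18 h, 37 C. CCF4 FRET fluorescence normalized to dexamethasone and DMSO; IC50 from Hill fit.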

[26] = biological target: Thyroid hormone receptor beta (Homo sapiens) (UniProt P10828); assay: qHTS assay for small molecule antagonists of thyroid hormone receptor beta signaling (AID 588547; active = well fitted inhibition curve with a large enough effect in the signal ratio, with a control signal flat, not every such curve was filed as active; the % refers to the signal ratio;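 note: cells stimulated with 0.4 nM T3 agonist during compound exposure; series mostly up to about 77 µM; % is set by controls: 0 for no effect and ±100 for the full control effect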); settings: TR-UAS-bla HEK293, beta-lactamase ratio, antagonist mode, 18 h
Thyroid hormone receptor beta (Homo sapiens), sequence (P10828 whole entry, looked up): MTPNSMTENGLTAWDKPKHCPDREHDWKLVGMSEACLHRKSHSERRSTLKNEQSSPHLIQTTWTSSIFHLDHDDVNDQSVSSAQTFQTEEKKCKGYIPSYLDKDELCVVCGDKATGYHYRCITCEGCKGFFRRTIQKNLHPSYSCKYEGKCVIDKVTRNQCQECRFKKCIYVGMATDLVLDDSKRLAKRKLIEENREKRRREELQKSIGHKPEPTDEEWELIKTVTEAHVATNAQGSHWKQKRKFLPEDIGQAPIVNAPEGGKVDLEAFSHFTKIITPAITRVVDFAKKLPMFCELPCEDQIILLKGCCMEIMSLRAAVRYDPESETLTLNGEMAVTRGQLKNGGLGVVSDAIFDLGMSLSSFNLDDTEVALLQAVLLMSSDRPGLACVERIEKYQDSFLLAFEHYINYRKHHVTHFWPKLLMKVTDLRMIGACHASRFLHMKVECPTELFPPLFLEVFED
Outline: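 TR-UAS-bla GripTite HEK293 cells in 2% charcoal/dextran FBS medium; compounds 0.59 nM to 92 uM with T3 at 0.4nM final, 18 h at 37 C. Beta-lactamase read by CCF4 fluorescence (460/530 nm); Hill fits gave IC50 and efficacy.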

[27] = biological target: Voltage-gated inwardly rectifying potassium channel KCNH2 (Homo sapiens) (UniProt Q12809); assay: qHTS Assay for Small Molecule Inhibitors of the Human hERG Channel Activity (AID 588834);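 note: U2OS cells transduced with hERG by BacMam; top concentration of the series differs between compounds; % is set by controls: 0 for no effect and ±100 for the full control effect; lower thallium flux fluorescence means stronger hERG block; nearly all actives have a fitted effect of over 50% in size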
Voltage-gated inwardly rectifying potassium channel KCNH2 (Homo sapiens), sequence (Q12809 whole entry, looked up): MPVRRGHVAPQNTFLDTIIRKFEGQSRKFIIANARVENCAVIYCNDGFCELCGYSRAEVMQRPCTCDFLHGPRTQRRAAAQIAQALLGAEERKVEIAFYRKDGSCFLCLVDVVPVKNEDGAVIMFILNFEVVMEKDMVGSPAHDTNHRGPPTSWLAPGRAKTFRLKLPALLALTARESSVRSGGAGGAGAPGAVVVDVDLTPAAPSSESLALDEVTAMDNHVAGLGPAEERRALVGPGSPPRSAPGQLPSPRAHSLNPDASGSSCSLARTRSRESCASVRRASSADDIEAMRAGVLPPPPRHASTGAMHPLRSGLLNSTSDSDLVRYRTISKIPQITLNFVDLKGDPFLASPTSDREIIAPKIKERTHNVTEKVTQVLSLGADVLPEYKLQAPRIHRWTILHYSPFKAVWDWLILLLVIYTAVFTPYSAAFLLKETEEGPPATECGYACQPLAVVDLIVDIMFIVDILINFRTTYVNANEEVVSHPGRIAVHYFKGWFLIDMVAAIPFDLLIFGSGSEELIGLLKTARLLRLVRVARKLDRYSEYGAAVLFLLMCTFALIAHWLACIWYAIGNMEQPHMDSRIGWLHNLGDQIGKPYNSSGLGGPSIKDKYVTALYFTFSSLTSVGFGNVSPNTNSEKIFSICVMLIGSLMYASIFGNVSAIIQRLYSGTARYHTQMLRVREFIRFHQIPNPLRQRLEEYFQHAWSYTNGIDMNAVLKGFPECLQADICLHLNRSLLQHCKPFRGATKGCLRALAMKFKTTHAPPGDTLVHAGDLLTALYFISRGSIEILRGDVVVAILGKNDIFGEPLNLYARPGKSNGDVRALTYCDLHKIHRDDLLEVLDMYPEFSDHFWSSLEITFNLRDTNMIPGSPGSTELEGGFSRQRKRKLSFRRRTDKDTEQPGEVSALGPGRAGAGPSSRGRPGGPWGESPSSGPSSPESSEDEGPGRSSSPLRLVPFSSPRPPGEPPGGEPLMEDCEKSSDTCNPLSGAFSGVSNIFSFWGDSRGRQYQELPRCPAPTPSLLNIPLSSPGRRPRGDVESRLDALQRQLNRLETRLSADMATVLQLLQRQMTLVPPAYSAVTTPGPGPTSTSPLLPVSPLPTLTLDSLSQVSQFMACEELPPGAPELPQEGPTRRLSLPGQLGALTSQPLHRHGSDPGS
Outline: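 Cells were infected with hERG-BacMam virus for 4 hrs at room temperature, grown overnight, then seeded at 2000/well. After dye loading and roughly 10 min compound treatment, thallium influx was triggered and fluorescence recorded.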

[28] = qHTS assay for small molecule activators of the nuclear factor-kappa B (NF-kB) signaling pathway (AID 651749; active = well fitted activation curve with a large enough effect in the signal ratio; the % refers to the signal ratio; note: series mostly up to about 77 µM; % of control where 0% means no effect); settings: NF-kB-bla ME-180 cells, beta-lactamase FRET ratio, 16 h; stronger effect = higher value
Outline: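 In this qHTS format, compounds acting as activators increase NF-kB-driven beta-lactamase in ME-180 cells, measured as disrupted FRET after 16 hr exposure at 37C and 5% CO2.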

[29] = qHTS assay for small molecule disruptors of the mitochondrial membrane potential - 1 hr assay (AID 651754; calls by dose curve; note: potency is the fitted concentration of half-maximal effect; nearly all actives have a fitted effect of over 35% in size)
Outline: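 Mitochondrial potential in living HepG2 cells after 1 hr compound treatment at 37C was read with Mito-MPS dye added for a further 30 min. Red aggregate and green monomer fluorescence were measured; loss of potential leaves dye as cytoplasmic monomers.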

[30] = qHTS assay to identify small molecules that stimulate interleukin-8 (IL-8) secretion (AID 651758; active = well fitted activation curve with a large enough effect in the signal ratio; the % refers to the signal ratio; note: 0% is about no effect)
Outline: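 Compounds are added to THP-1 cells (2000 per well) and left 16 hrs at 37 C. A labeled anti-IL-8 antibody pair is then added, and IL-8 secretion is measured by time-resolved FRET after 1-3 hrs at room temperature.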

[31] = qHTS assay for environmental chemicals that activate the Aryl hydrocarbon Receptor (AhR) signaling pathway (AID 651777); settings: 1A2-DRE human hepatoma cells, luciferase, 24 h; activation: stronger effect = higher value; note: potency is the fitted concentration of half-maximal effect; nearly all actives have a fitted effect of over 15% in size
Outline: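 Concentration–response screening used 1,200 1A2-DRE cells per well, 24 hr compound exposure (37 C, 5% CO2), and One-Glo luminescence as the AhR-driven CYP1A2 reporter signal.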

[32] = biological target: Peroxisome proliferator-activated receptor alpha (Homo sapiens) (UniProt Q07869); assay: qHTS assay for small molecule agonists of the peroxisome proliferator-activated receptor alpha (PPARalpha) signaling pathway (AID 651778); settings: PathHunter PPARalpha complementation, chemiluminescence, 6 h; max response: stronger effect = higher value; note: % of control where 0% means no effect
Peroxisome proliferator-activated receptor alpha (Homo sapiens), sequence (Q07869 whole entry, looked up, the tested form may be a part): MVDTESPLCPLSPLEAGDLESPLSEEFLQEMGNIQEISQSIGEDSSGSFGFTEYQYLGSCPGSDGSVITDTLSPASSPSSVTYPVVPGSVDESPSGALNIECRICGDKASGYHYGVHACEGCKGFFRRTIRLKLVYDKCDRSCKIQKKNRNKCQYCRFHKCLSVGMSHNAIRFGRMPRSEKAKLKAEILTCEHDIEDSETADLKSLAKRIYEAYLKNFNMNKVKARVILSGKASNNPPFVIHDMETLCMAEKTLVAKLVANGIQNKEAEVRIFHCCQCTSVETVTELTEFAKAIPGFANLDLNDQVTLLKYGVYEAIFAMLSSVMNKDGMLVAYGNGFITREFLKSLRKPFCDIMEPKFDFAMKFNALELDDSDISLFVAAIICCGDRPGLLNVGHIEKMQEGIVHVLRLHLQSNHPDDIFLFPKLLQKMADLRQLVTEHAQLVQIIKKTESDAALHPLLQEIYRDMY
Outline: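 Enzyme-fragment complementation assay in which ligand-bound PPARalpha translocates and forms an active enzyme that generates chemiluminescence. Cells were plated overnight, exposed to compound for 6 hr at 37 C, and then given detection reagent for 60 min at room temperature.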

[33] = biological target: Nuclear receptor ROR-gamma (Homo sapiens) (UniProt P51449); assay: qHTS assay for small molecule antagonists of the retinoid-related orphan receptor gamma (ROR-gamma) signaling pathway (AID 651802)
Nuclear receptor ROR-gamma (Homo sapiens), sequence (P51449 whole entry, looked up): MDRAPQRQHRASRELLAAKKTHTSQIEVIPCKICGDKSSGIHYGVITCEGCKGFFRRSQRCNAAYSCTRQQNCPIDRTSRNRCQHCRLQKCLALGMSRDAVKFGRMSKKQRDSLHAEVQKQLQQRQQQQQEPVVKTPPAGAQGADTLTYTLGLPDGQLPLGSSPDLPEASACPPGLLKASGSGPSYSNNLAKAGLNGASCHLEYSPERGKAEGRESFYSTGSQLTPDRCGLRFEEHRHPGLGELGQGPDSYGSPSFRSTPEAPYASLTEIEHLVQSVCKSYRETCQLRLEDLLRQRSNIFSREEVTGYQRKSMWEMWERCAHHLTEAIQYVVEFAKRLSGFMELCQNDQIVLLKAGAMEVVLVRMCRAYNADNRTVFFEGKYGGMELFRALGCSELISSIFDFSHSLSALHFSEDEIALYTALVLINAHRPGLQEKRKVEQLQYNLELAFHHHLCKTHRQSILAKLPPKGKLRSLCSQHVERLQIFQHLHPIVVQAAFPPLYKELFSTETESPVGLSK
Outline: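 Luminescence (One-Glo, 30 min RT) measured 16 h after compound addition and doxycycline induction at 37C. Reporter: RORE-luciferase under TET-inducible ROR-gamma in CHO cells.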

[34] = qHTS assay for small molecule antagonists of the retinoid-related orphan receptor gamma (ROR-gamma) signaling pathway - cell viability counter screen (AID 720652; active = well fitted curve in the direction sought with a large enough effect in the repeat runs; an effect the other way counts as inactive or inconclusive)
Outline: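 Cytotoxicity counter screen: intracellular ATP (CellTiter-Glo luminescence) measured in the doxycycline-induced CHO RORE-luciferase reporter line after 16 hr compound exposure at 37 C, 5% CO2.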

[35] = qHTS assay for small molecule agonists of the antioxidant response element (ARE) signaling pathway measured by Nrf2-dependant transcriptional activity - cell viability counter screen (AID 720653; active = well fitted curve in the direction sought with a large enough effect in the repeat runs; an effect the other way counts as inactive or inconclusive; note: % is set by controls: 0 for no effect and ±100 for the full control effect); settings: ARE-bla HepG2 viability, CellTiter-Glo ATP luminescence, 16 h; max response: stronger effect = lower value
Outline: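 ARE-bla HepG2 cells treated with compounds for 16 h at 37C; this counter screen measures viability as intracellular ATP by CellTiter-Glo luminescence after 30 min at room temperature.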

[36] = qHTS assay for cell viability of HEK293 cells (AID 743288); settings: ATP luminescence (CellTiter-Glo), 18 h; max response: stronger effect = lower value; note: % is set by controls: 0 for no effect and ±100 for the full control effect; nearly all actives have a fitted effect of over 50% in size
Outline: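 Quantitative high-throughput screen: compounds were pinned onto parental HEK293 cells (2,000 per well) after a minimum 5 h settling at 37 C, incubated 18 h at 37 C, and intracellular ATP measured by luciferase luminescence.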

[37] = qHTS assay for cell viability of the p53RE-bla HCT-116 cell line (AID 743292)
Outline: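 Compound-exposed HCT-116 (p53RE-bla) cells, 4,000 per well, were kept 16 h at 37 C following a 5 h preincubation. Cell number was estimated from total ATP by CellTiter-Glo luminescence read after 30 min at room temperature.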

O=C(O)c1cc(N=Nc2ccc([N+](=O)[O-])cc2)ccc1O
inactive: outcome [1] | Potency [2] | Potency [3] | Potency [4] | Potency [5] | Potency [6] | Potency [7] | Potency [8] | Potency [9] | Potency [10] | Potency [11] | Potency [12] | Potency [13] | Potency [14] | Potency [15] | Potency [16] | Potency [17] | Potency [18] | Potency [19] | Potency [20] | Potency [21] | Potency [22] | outcome [23] | activation [24] -18.2% | activity change % (negative = inhibition) [26] 12.8% | Potency [27] | activation [28] -2.01% | Potency [30] | max response [32] -12.2% | Potency [33] | Potency [34] | max response [35] -5.1% | max response [36] 6.02% | Potency [37]
active: Potency [25] 10 µM | Potency [29] 37.6 µM | Potency [31] 4.47 µM
